In PubChem BioAssay AID651582 (Sanford-Burnham Center for Chemical Genomics, 2012):
Where “and” joins values, the source holds several entries; their conditions need not be identical. Equal entries are not always repeated. Among all 230,000 compounds or so, about 1,500 (0.65%) were called active.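 The calls were made as follows: active = pattern-corrected inhibition of lipid staining of at least 50% with the nuclear-stain viability signal not falling by more than 50%; inactive = the rest, inconclusive results apart.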 Many of the other results were omitted from the sample, so actives are more common in it than they were. The source holds several records for some structures; these can differ, active in one and inactive in another.

Assay: TAG lipid buildup reduction in H9c2 cells – cell-based, uHTS, fluorescence, primary screen (AID 651582);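 as to inhibition: 0% = DMSO wells and 100% = triacsin C control wells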
Details: Nile Red lipid (TAG) fluorescence, at 12.5 µM, cells loaded with 200 µM oleic acid; DAPI nuclei signal change (viability), lower = more cytotoxic: measured here: DAPI nuclei count viability; inhibition: stronger effect = higher value

| SMILES | DAPI nuclei signal change (viability), lower = more cytotoxic | inhibition |
| --- | --- | --- |
| CC(=O)c1sc(NC(=O)c2ccc(C)cc2)nc1C | -3.26% | -5.37% (inactive) |
| CCn1c2ccccc2c2cc(NC(=O)CNC)ccc21 | -1.08% | 10.2% (inactive) |
| COc1ccc(S(=O)(=O)N2CCc3ccccc32)cc1C(=O)Nc1cc(S(C)(=O)=O)ccc1Cl | -36.5% | 61.6% (active) |
| Cc1cccc(OCC(=O)OCC(=O)Nc2ccc(Cl)cn2)c1 | 5.47% | -14.4% (inactive) |
| O=C(COC(=O)c1cccc(Cl)c1Cl)NC1CCCCCC1 | 6.13% | -15.2% (inactive) |
| O=C(O)c1ccccc1-c1cccc2nncn12 | 3.23% | -1.16% (inactive) |
| CC(=O)Nc1ccc(C(=O)Nc2cc(S(=O)(=O)N3CCOCC3)ccc2N2CCOCC2)cc1 | 4.58% | -8.64% (inactive) |
| O=C(C1Cc2ccccc2CN1C(=O)c1ccco1)N1CCN(c2ccccc2)CC1 (stereo not drawn) | 0.303% | 25.4% (inactive) |
| CCOC(=O)C1CCCN(C(=O)c2ccc(C)c(S(=O)(=O)N3CCCCC3)c2)C1 (stereo not drawn) | 0.656% | -11.3% (inactive) |
| c1ccc2cc3c(NCCN4CCOCC4)ccnc3cc2c1 | 65.1% | 70.1% (active) |
| CCNC(=O)C1(C)CCCN(C(=O)c2c(C)noc2C)C1 (stereo not drawn) | 4.88% | -5.1% (inactive) |
| CCc1ccc(-n2c(=S)sc3c(=O)n(-c4ccccc4OC)c(=S)[nH]c32)cc1 | 8.9% | -2.37% (inactive) |
| CC1O[C@@H](OC2C(O)C(C)O[C@H](OC(=O)[C@]34CCC(C)(C)C[C@H]3C3=CCC5[C@@]6(C)CC(O)C(O[C@@H]7OC(CO)C(O)[C@@H](O)[C@@H]7O)[C@@](C)(C(=O)O)C6CC[C@@]5(C)[C@]3(CO)CC4)C2O[C@H]2OC(C)[C@@H](O[C@@H]3OCC(O[C@@H]4OC(CO)C(O)[C@H](O)C4O)[C@@H](O)[C@@H]3O)[C@H](O)C2O)C(O)C(O)C1O (stereo partly drawn) | -3.05% | 18.4% (inactive) |
| O=C(CN1C(=O)NC2(CCOc3ccccc32)C1=O)Nc1cccc([N+](=O)[O-])c1 (stereo not drawn) | -0.437% | 29.8% (inactive) |
| OCCCNc1nccc(-c2cc(Nc3cccc(Cl)c3)ncn2)n1 | -53.6% | 91.3% (inactive) |
| C=CCC[C@@H](Cc1ccc(F)cc1)C(=O)OC[C@H](Cc1c[nH]c2ccccc12)NC(=O)[C@@H](CC=C)CC(=O)N(CCO)Cc1ccccc1 | -6.98% | 68% (active) |
| CCCn1nnc2sc3c(c2c1=O)CCC(C)C3 (stereo not drawn) | 3.37% | 0.861% (inactive) |
| Cc1cccc(C(=O)Nc2nnc(S(=O)(=O)N3CCCCCC3)s2)c1 | -4.18% | 6.02% (inactive) |
| COc1ccc2c(c1)O/C(=C\c1ccccc1O)C2=O | 4.81% | -5.85% (inactive) |
| Cc1cc(NC(=O)CSc2ncc(C(F)(F)F)cc2Cl)no1 | -5.5% | 0.466% (inactive) |

| SMILES | DAPI nuclei signal change (viability), lower = more cytotoxic | inhibition |
| --- | --- | --- |
| Nc1ccccc1SC(C[N+](=O)[O-])c1ccccc1 (stereo not drawn) | -46.5% | 63.9% (active) |
| COc1cc(NC(=O)c2[nH]cnc2C(N)=O)cc(C(=O)Nc2cccc(C(F)(F)F)c2)c1 | -14.2% | 53.7% (active) |
| Cc1nc2ccccn2c(=O)c1NC(=O)c1ccc(Br)o1 | 4.97% | 4.01% (inactive) |
| Cc1cccc(NC(=O)c2cccc(C(F)(F)F)c2)c1 | -13.3% | -0.148% (inactive) |
| COc1ccc(C(O)c2nc(-c3ccc(OC)nc3)cs2)cc1 (stereo not drawn) | 4.55% | -44.6% (inactive) |
| Cc1ccc(N(Cc2ccccc2O)C(=O)c2ccccc2F)cc1 | 2.35% | -3.73% (inactive) |
| COc1ccc(-c2ccc(CN3C(CC(C)C)C(=O)N(Cc4cn(CC5CCCCC5)nn4)CCS3(=O)=O)cc2)cc1 (stereo not drawn) | -3.84% | 14.3% (inactive) |
| Brc1ccc(CN2CC[C@H]3C=CCc4cccc(c43)C2)cc1 | 12.5% | -54.7% (inactive) |
| N#Cc1ccc(-c2ccc3nccn3c2)cc1 | 18.4% | -21.5% (inactive) |
| COC(=O)Nc1nc2ccc(Sc3ccccc3)cc2[nH]1 | -43.5% | 58.7% (active) |
| O=C(OCCN1C(=O)c2ccccc2C1=O)[C@@H]1CC(O)CN1S(=O)(=O)c1ccccc1[N+](=O)[O-] (stereo partly drawn) | -0.22% | -9.02% (inactive) |
| O=C(Cc1cccc2ccccc12)Nc1ccc2oc(-c3ccccc3)nc2c1 | -5.68% | 55.2% (active) |
| Oc1cccc2cc(-c3ccncc3)cnc12 | -33.8% | 56.3% (active) |
| CCN(CC)c1ncnc2c1ncn2[C@H]1CN(Cc2cccs2)C[C@@H](CO)O1 | -0.273% | -11.2% (inactive) |
| COc1cc(NC(=O)c2cncc(-c3ccc(C#N)cc3)c2)cc(C(=O)Nc2cccc(C(F)(F)F)c2)c1 | 0.0489% and -1.97% | -19.1% (inactive) and 61.3% (active) |
| CC1CCN(C(=S)c2cccc([N+](=O)[O-])c2)CC1 | 4.33% | -2.26% (inactive) |
| Cc1ccccc1-c1cc(C(=O)NCc2cccs2)n(CC2CC(c3cccnc3)=NO2)n1 (stereo not drawn) | -34.7% | -1.76% (inactive) |
| O=C(O)c1ccc([N+](=O)[O-])cc1Sc1ccsc1 | -1.85% | -10.5% (inactive) |
| O=C(NN=Cc1ccccc1)c1ccccc1 | 1.87% | -3.23% (inactive) |
